Test results taken from PubChem BioAssay AID485344 (National Center for Advancing Translational Sciences (NCATS), 2010).
In all, about 340,000 compounds went through this assay and about 6,900 (2%) were called active. Cut-off read from the data, not from the text of the source: active = inhibition above about 30%; inactive = below that, where a call was filed. The full list was thinned out, with actives kept by preference.

What follows are compounds tested against D(2) dopamine receptor (Homo sapiens) (UniProt P14416) (assay: HTS Assay for Allosteric Antagonists of the Human D2 Dopamine Receptor: Primary Screen for Antagonists). Details: HEK293 TREx D2 cells, calcium flux, dopamine EC80; at 10 µM; hits give high values.
Source text: NIH Chemical Genomics Center [NCGC] NIH Molecular Libraries Probe Centers Network [MLPCN] MLPCN Grant: NS064831-01 Assay Submitter (PI): David Sibley Dopamine receptors (DARs) are involved in the etiology and/or therapy of a number of neuropsychiatric and endocrine disorders. For instance, all receptor-based antiparkinsonian drugs work via stimulating the D2 DAR subtype whereas all FDA-approved antipsychotic agents are antagonists of this receptor. […] There are three different types of allosteric modulators that we are seeking, two of which will stimulate or augment receptor signaling, allosteric agonists and potentiators, while the third, allosteric antagonists, will attenuate receptor signaling. The present primary screening assay measures compound antagonism after an EC80 addition of dopamine by tracking calcium flux in a […], inducible Hek293 Trex D2 cell line.
Freshly passaged cells are plated in 1536 well black, clear bottom plates at a density of 4000 cells/well in 3 ul of complete media containing 1x tetracycline inducer. After an overnight incubation at 30 C in 5% CO2, cells are loaded with 2 ul of the no wash Calcium Assay Kit (ABD Bioquest) and incubated at room temperature for 30 to 90 minutes. Agonist read: A 10 cycle (1 second/cycle) baseline measurement is taken and then the FDSS online 1536 pintool delivers 23 nl of compound library (as well as dopamine controls) to the plate. The plate is measured for kinetically at 1 cycle/sec for 180 seconds. Following the 180 second read, 1 ul of an EC80 (negative modulation assay) is delivered by an onboard pipette head. Measurements are taken kinetically for an additional 180 seconds.
Note: 0% is about no effect.

Chain of D(2) dopamine receptor (Homo sapiens) (P14416 whole entry, looked up): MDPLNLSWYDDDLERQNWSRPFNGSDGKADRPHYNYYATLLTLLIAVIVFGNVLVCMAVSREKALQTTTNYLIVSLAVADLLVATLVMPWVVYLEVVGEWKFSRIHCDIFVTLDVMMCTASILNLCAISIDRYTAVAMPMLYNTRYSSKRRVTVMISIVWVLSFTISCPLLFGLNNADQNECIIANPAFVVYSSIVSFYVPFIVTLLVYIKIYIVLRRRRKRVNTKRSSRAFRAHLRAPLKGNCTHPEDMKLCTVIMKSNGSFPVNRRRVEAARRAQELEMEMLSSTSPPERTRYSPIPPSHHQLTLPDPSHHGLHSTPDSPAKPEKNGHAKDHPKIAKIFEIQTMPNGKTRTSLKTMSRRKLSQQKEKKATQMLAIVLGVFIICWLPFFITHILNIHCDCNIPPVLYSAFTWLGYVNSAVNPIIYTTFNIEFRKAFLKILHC

inhibition, active:
O=[N+]([O-])c1ccccc1/C=C/CN1CCCC(CO)C1 (stereo not given) 35.4%, O=C(NCc1ccccc1CN1CCCC1)c1cccc(S(=O)(=O)Nc2ccc(F)cc2)c1 61.7%, CC1CCCCC1NC(=O)CO/N=C/c1ccc(OC(F)F)cc1 (stereo not given) 34.1%, Cc1ccc(-c2nn(-c3ccccc3)cc2/C=N/NC(=O)c2ccc3c(c2)OCO3)cc1 31.8%, CCN1CCN(C(=O)c2ccccc2N(C)S(=O)(=O)c2ccc(C)cc2)CC1 40.9%, CC(Oc1ccccc1)C(=O)Nc1c2c(nn1-c1ccccc1)CS(=O)C2 (stereo not given) 30.2%, NC(=O)NC(CC(=O)NNC(=O)c1ccccn1)c1ccc(Cl)cc1 (stereo not given) 35.3%, O=C(O)c1cccnc1Sc1ncnc2sc3c(c12)CCC3 34.2%, COc1ccc(OC)c(CNC(=O)Cn2nc(C)c3c(C)n(-c4ccc(C)cc4)nc3c2=O)c1 30%, Nc1nc(SCc2ccc([N+](=O)[O-])cc2)c2ncn(C3OC(CO)C(O)C3O)c2n1 (stereo not given) 36.3%, CCCCSc1[nH]c(=O)c(C(=O)OCC)cc1C#N 30.2%, CN(CC(=O)Nc1cccc(F)c1)C(=O)C1CC(=O)N(CCc2ccccc2)C1 (stereo not given) 33.5%, CC(=O)C1=C(C)NC2=C(C(=O)CC(C)(C)C2)C1C (stereo not given) 34%, S=C(Nc1ccc(Br)cc1)NC1CCN(Cc2ccccc2)CC1 109%, COc1cc(C(=O)NC2CCN(Cc3ccccc3)CC2)cc(Cl)c1OC(C)C 47.6%, OCCC1CN(Cc2cccc(O)c2)CCN1CCc1ccccc1 (stereo not given) 54.8%, CC(CCc1ccccc1)NC(=O)c1cnc(Cl)c(Cl)c1 (stereo not given) 43.2%, Fc1ccc(CNCc2ccc(Br)cc2)cc1 48.7%

inhibition, inactive:
CCCCN(C)c1ccc([N+](=O)[O-])cc1 -0.645%, CCOC(=O)CCCN1CC(O)=C(c2nc3ccccc3s2)C1=N 15.9%, O=C(O)COc1nsnc1N1CCOCC1 -6.01%, C/C(N)=C(/C#N)C(=O)COC(=O)CNS(=O)(=O)c1ccc(C)cc1 12.5%, COC(=O)/C(=C1\Oc2ccc(C(C)(C)C)cc2S1)C(F)(F)F 0.21%, COc1cccc(-c2cc(C(=O)N3CCN(c4ccccc4OC)CC3)no2)c1 3.44%, CCn1c(SCC(=O)Nc2nccs2)nnc1-c1ccncc1 10.6%, CC(OC(=O)/C=C/c1ccccc1)C(=O)NC1CCCCC1C (stereo not given) -2.14%, O=C(O)c1ccccc1N=N/C(=N/Nc1cc(S(=O)(=O)O)ccc1O)c1ccccc1 28.3%, Nc1c(NCCc2ccccc2)c2ccccc2oc1=O -22.5%, O=C(CN1CCN(C(=O)c2ccco2)CC1)Nc1ccc(Cl)c(C(F)(F)F)c1 0.954%, CCOC(=O)CN(Cc1ccc(OC)c(OC)c1)S(=O)(=O)c1ccc(OC)cc1 -14%, CCOCCCNCc1cc(Br)ccc1OCC 6.96%, O=C(c1ccncc1)N1CCN(S(=O)(=O)c2cccc([N+](=O)[O-])c2)CC1 4.87%, Cc1ccccc1NC(=O)Cc1nc(COC(=O)c2cccnc2Cl)cs1 6.55%, Cc1ccc(S(=O)(=O)N2CCOCC2)cc1C(=O)Nc1ccccc1N1CCCC1 3.22%, CCOC(=O)Cc1csc(SCC(=O)Nc2ccc(C)cc2F)n1 0.767%, CC(C)(C)OC(=O)N/N=C/c1cn(-c2ccccc2)nc1-c1cccnc1 -2.64%, COc1cc(OC)cc(-c2c(-c3cccs3)c3cc(-c4ccc(OC)cc4F)ccc3n2C)c1 -3.09%, Cn1c(-c2ccc(C(F)(F)F)cc2)cc2onc(-c3ccccc3)c2c1=O 8.4%, Cc1ccc(N2C(=O)C3C4C=CC(CC4)C3C2=O)cc1Cl (stereo not given) -11.1%, Cc1ccc(S(=O)(=O)N(C)C)cc1NC(=O)c1ccc(-n2cncn2)c([N+](=O)[O-])c1 2.81%, NS(=O)(=O)c1cc(C(=O)OCC(=O)NNC(=O)c2ccccc2)ccc1Cl 2.99%, O=C(COc1ccccc1F)NC1CC1 -13.9%, Cn1c(=O)[nH]c(=O)c2c1nc(CN(Cc1ccccc1)Cc1ccccc1)n2CCN1CCOCC1 10.3%, CCOC(=O)c1ccc(NC(=O)C2CC(=O)N(c3ccc4c(c3)OCCO4)C2)cc1 (stereo not given) 6.09%, CC1CCc2sc(C(=O)NCC(c3ccco3)N3CCCCC3)cc2C1 (stereo not given) -22%, O=C(CCc1ccccc1)Nc1ncc([N+](=O)[O-])s1 -6.9%, COc1ccc(Cc2nnc(NC(=O)c3ccc(OC)cc3OC)s2)cc1 2.14%, Cc1ccc(F)cc1NC(=O)CSCc1c(C)noc1C 13.7%, Cc1ccc(N(CC(O)CN2CCCC2)S(=O)(=O)c2ccccc2)cc1 (stereo not given) -18.8%, O=C(COc1ccc2c(c1)CCC2)N1CCN(c2ccc(F)cc2)CC1 3.48%, Cc1csc2nc(COC(=O)c3cccc(N(C)C)c3)cc(=O)n12 -21.3%, CCC1(CC)Cc2ccccc2-c2nc3ccccc3c(=O)n21 5.55%, O=C(/C=C/c1cccc([N+](=O)[O-])c1)OCC(=O)N1CCOCC1 13.9%, Cc1ccc(N2CC(C(=O)Nc3cc(Cl)ccc3-n3cncn3)CC2=O)cc1 (stereo not given) -16.3%, CCC(C)NC(=O)c1ccc(NC(=O)CC2SC(N3CCCCC3)=NC2=O)cc1 (stereo not given) -4.54%, CC(=O)N1c2ccc(S(=O)(=O)NCCC(=O)N(C)C3CCCCC3)cc2CC1C (stereo not given) -4.33%, CCOc1ccc(S(=O)(=O)Nc2cccc(C(=O)NCC3(N4CCCCC4)CCCCC3)c2)cc1 -9.84%, Brc1ccc(CN2CC[C@H]3C=CCc4cccc(c43)C2)cc1 -16.8%, CCOc1ncccc1C(=O)OCC(=O)N1c2ccccc2CC1C (stereo not given) -9.6%, Cc1ccccc1N1CCN(CCCN2C(=O)C3CCCCN3C2=O)CC1 (stereo not given) -27.4%, COc1ccc(CCNC(=O)COc2ccc3c(c2)OCO3)cc1 -6.03%, c1ccc(-c2ccccc2OCCN2CCCCC2)cc1 26.6%, Cc1cc(C)cc(OCC(=O)Nc2ccc(N3CCOCC3)cc2N2CCOCC2)c1 -19.7%, O=C(CSc1nnc(CN2CCCC2)n1-c1ccc(F)cc1)c1ccc2c(c1)OCO2 8.14%, O=C(CN1CCN(c2ccc(Cl)cc2)CC1)c1ccccc1 22.1%, CC(=O)Nc1cccc(C(=O)OCC(=O)c2ccc3c(c2)OCO3)c1 13.5%, O=C(NCCC1CCCCN1S(=O)(=O)c1cccs1)C(=O)Nc1ccc(F)cc1F (stereo not given) 7.7%, O=C(CCN1CCN(C/C=C/c2ccccc2)CC1)Nc1cccc(F)c1 -21%, Nc1nnc(SCn2nnc3ccccc3c2=O)s1 -2.28%, Cc1ccc(C)c(CN2CCC(CNC(=O)Nc3ccc(C)c(F)c3)CC2)c1 -38%, O=C(CN1C(=O)NC2(CCCCC2)C1=O)N1CCN(C(=O)c2cccs2)CC1 -4.48%, O=C(CN1CCCCC1)NC(=O)Nc1ccccc1F -3.1%, CCN(CC(=O)Nc1ccccc1C(F)(F)F)C(=O)CSCc1c(C)noc1C 1.97%, CC(C)CCN1CCN(Cc2ccc(C(F)(F)F)cc2)CC1CCO (stereo not given) 14.1%, CCn1nc(C(=O)NNC(=O)C2CSC3(C)CCC(=O)N23)c2ccccc2c1=O (stereo not given) -19.4%, Cc1ccc(OCCCC(=O)Nc2ccc3c(c2)OCCO3)cc1 -2.09%, COc1ccc(C2=NN(C(=O)CSc3nnnn3C)C(c3ccco3)C2)cc1 (stereo not given) -18.6%, O=C(C1CC(=O)N(c2ccc(Br)cc2)C1)N1CCCC1 (stereo not given) -3.05%, CCOc1ccccc1N1CCN(C(=O)COc2ccc3c(C)cc(=O)oc3c2)CC1 20.8%, COc1cccc(OCC(O)CN2CCN(CCO)CC2)c1 (stereo not given) -3.18%, Nc1c(N(Cc2ccco2)C(=O)c2cccc(F)c2)c(=O)[nH]c(=O)n1Cc1ccccc1 11.2%, COc1ccc(OC)c(/C=C/C(=O)c2ccc3c(c2)OCO3)c1 6.23%, CC1CCN(C(=O)COC(=O)CCC(=O)c2cccs2)CC1 24%, CC(CCc1ccccc1)NC(=O)c1ccc(Br)o1 (stereo not given) -19.1%, CCOC(=O)c1cc(-c2ccccc2C)n(Cc2cc(C)no2)n1 9.49%, C#CCOCCOCCOCCNc1nc(N2CCN(C(=O)CCCCCCCCCCNC(=O)Cn3cc(CCCCCN)nn3)CC2)nc(N2CCN(C(=O)CCCCCCCCCCNC(=O)[C@H](CO)n3cc(CCCSC)nn3)CC2)n1 1.73%, CC1(NC(=O)CCS(=O)(=O)c2ccc(Cl)cc2)CCS(=O)(=O)C1 (stereo not given) 9.74%, NC(=O)NC(=O)C(OC(=O)CCNS(=O)(=O)c1ccccc1)c1ccccc1 (stereo not given) 12.6%, CC(=O)c1ccc(S(=O)(=O)NCCC(=O)N2CCN(c3ccccn3)CC2)cc1 -35%, CN(CC(=O)NCCc1ccc(F)cc1)CC(=O)Nc1ccc(F)c(F)c1F -4.31%
